A selection follows.
aSyn 5UTR act = Activators via SNCA 5'UTR binding, MLPCN. activity score, % (tested at 7.5 µM), hits read low. hit rate 7.1% among 300,000. alpha-synuclein 5'UTR reporter, activators screen; in the data active = activity score below about -60%
A number is an active result; 0 = inactive.

SMILES	aSyn 5UTR act
O=C(CN1C(=O)S/C(=C\C=C\c2ccccc2)C1=O)Nc1cccc(O)c1	-218.4
O=C(NNC(=O)c1cccs1)c1ccc(Br)cc1	-78
Cc1ccc(OCC(=O)NC2CCCC2)c(C)c1	-66.6
COc1ccc(-c2cc(C(=O)NCC(c3ccccc3)N(C)C)c3ccccc3n2)cc1OC (stereo not drawn)	-68.1
c1ccc(Nc2nnc(-c3cccc4ccccc34)o2)cc1	-93
COc1ccc(/C=C/C(=O)Oc2cccc(/C=N/NC(=O)c3cccc(F)c3)c2)cc1	-151
O=C(CCl)N(c1ccccc1)C1CCS(=O)(=O)C1 (stereo not drawn)	-109.3
COc1ccc(C2CC(c3ccc4ccccc4c3)=NN2C(=O)COC(=O)C2CCC(=O)N2)cc1 (stereo not drawn)	-152
COc1ccc2c(c1)Cc1sc(NC(=O)c3cccnc3)nc1-2	-63.0
N/C(=N\OC(=O)c1cccs1)c1ccc(Cl)cc1	-104
COc1cnc(-c2ccccn2)nc1Oc1ccc(F)cc1F	-117.9
CC(=O)Nc1ccc(OCc2ccc3c(c2)OCO3)cc1	-151
COc1ccccc1C(=O)Nc1cc2ccccc2oc1=O	-172
CC(=O)Cn1cnc2c(cnn2-c2ccc(C)c(C)c2)c1=O	-106
c1ccc2oc(-c3ccn[nH]3)cc2c1	-120.0
COC(=O)c1ccc(N=NN2CCCCC2)cc1	-101.7
C(/CCc1ccccc1)=N\Nc1nc2ccccc2[nH]1	-67
O=C(NCc1ccc(F)cc1)c1cnn2ccccc12	-87
CC(=O)c1ccc(NC(=O)[C@@H]2CCCN2C(=O)OC(C)(C)C)cc1	-94
COc1ccccc1C(=O)COC(=O)/C=C/c1ccccc1	-69
CCC(=O)N/C(N)=N/c1nc(C)c2cc(OC)ccc2n1	-107
Cc1csc(NC(=O)c2ccc[nH]c2=O)n1	-85
Cc1cc2ccccn2c1C(=O)c1ccc([N+](=O)[O-])o1	-147
Cn1nc(-c2ccc(N3CCCCC3)c(NC(=O)c3ccco3)c2)c2ccccc2c1=O	0
CCCCN1C=CC(=C2C(=O)c3ccccc3C2=O)C=C1	0
SMILES	aSyn 5UTR act
O=C(N/N=C/c1cccs1)c1n[nH]c2c1CCCC2	0
CCOc1ccc(Nc2nc(-c3sc(N)nc3C)cs2)cc1	-70
Cc1ccc(OCc2ccc(Br)cc2)c([N+](=O)[O-])n1	-141.1
CCOC(=O)c1cccc(NC(=O)c2cnc3ccccc3n2)c1	-106
Cc1ccccc1OCC(=O)Nc1ccc2c(c1)OCO2	-139.8
Clc1ccc2oc(-c3ccccn3)nc2c1	-147
Cc1cc2cc(CN(Cc3ccco3)S(=O)(=O)c3c(C)ccc4nsnc34)c(=O)[nH]c2cc1C	0
Cc1ccc(C2CC(c3ccccc3)=NN2c2ccccc2)o1 (stereo not drawn)	-232
Cc1ccc(Nc2nc(N)nc(CSc3nccn3C)n2)c(C)c1	-101.2
O=C(NCCC1=CCCCC1)C1CCC(CNc2nc(=S)[nH]c3ccccc23)CC1 (stereo not drawn)	0
Cc1ccc(NCCC(=O)c2ccc(Cl)cc2)cc1	-119.0
O=C(Nc1ccc2c(c1)Cc1ccccc1-2)c1ccncc1	-133.9
c1ccc(-c2cnnc(N3CCCCC3)n2)cc1	-140
c1ccc(C2CSc3ccccc3N2)cc1 (stereo not drawn)	-196
CC1=C([N+](=O)[O-])C(c2cccc(Br)c2)C2=C(N1)c1ccccc1C2=O (stereo not drawn)	0
CC(=O)Nc1ncc(N=Nc2cccc(C(F)(F)F)c2)s1	-78.5
O=C1C2C3CCC(C3)C2C(=O)N1c1ccc(OS(=O)(=O)c2ccccc2)cc1 (stereo not drawn)	-178.0
O=C(Nc1ccc(SC(F)F)cc1)c1ccc2nccnc2c1	-218
O=C(Nc1nc(=O)c2ccccc2s1)c1ccc(F)cc1	-264
COc1cc(-c2nnc3n2N=C(c2ccccc2)CS3)cc(OC)c1OC	0
Cc1ccc(/C(N)=N/OC(=O)CCc2ccccc2)cc1	-129
COc1ccc(-c2ccc(-c3noc(C)n3)c(OC)n2)cc1	-146
Cc1ccc(NC(=O)c2ccnc(C(C)(C)C)c2)cc1	-127
O=C(NCCc1ccccc1F)C(=O)Nc1nccs1	-122
O=C(NCc1ccco1)c1ccc(COc2cc(Cl)ccc2Cl)cc1	-95
SMILES	aSyn 5UTR act
COc1cc(/C=N\n2nnnc2N)ccc1OCc1ccc(F)cc1	-65.3
O=C(CCCC(=O)c1ccc(O)cc1)c1ccc(O)cc1	-70.8
CC(=O)Nc1nc(-c2ccc(Cl)cc2)ns1	-206.4
O=C1N=C(N2CCOCC2)SC1=C1CCCCC1	-85
O/N=C/c1ccc(OCc2ccccc2)c(Br)c1	-142.4
Cc1cccnc1Nc1nc(-c2ccc(O)c(O)c2)cs1	-231.6
Cc1ccccc1Nc1nc(N)nc(CSc2ccc(F)cc2)n1	-125.1
CCCCOc1ccc(C(=O)Nc2ccc3c(c2)OCO3)cc1	-92.8
CCc1ccc(NC(=O)N2CCC(c3ccccc3)C2)cc1 (stereo not drawn)	-171.7
Cc1ccc(-n2ncc(Cl)c2C(=O)NCc2ccccc2)cc1	-83.1
O=C(N=C1N=C2C=CC=CN2Cc2ccccc21)c1ccc(S(=O)(=O)N2CCCC2)cc1	-134.4
CC(=O)Nc1ccc2nc(NC(=O)c3cccnc3)sc2c1	-92
COc1cccc(NC(=O)c2cccs2)c1	-155
COc1cccc(-c2cn3nc4c(nc3n2)CCCC4)c1	0
Cc1ccc(NC(=O)Nc2ccnc(-c3cccnc3)n2)cc1	0
COC(=O)c1ccccc1NC1=C/C(=N\S(=O)(=O)c2cccs2)c2ccccc2C1=O	-90.6
CCc1ccc(C(=O)Cn2ncc(Cl)c(Cl)c2=O)cc1	-64.0
CCCOc1ccc(-c2nnc(-c3ccco3)o2)cc1	0
CCOc1ccc(Nc2nc(-c3cccnc3)cs2)cc1	-223
CC(=O)c1cccc(NC(=O)c2cc(-c3ccc(C)cc3)on2)c1	-137
COc1ccc2c(c1)C(=NN)c1cc(OC)ccc1-2	-65.1
CCOC(=O)c1c(C)[nH]c(C(=O)OCc2ccc(F)cc2)c1C	-170
CCOC(=O)c1c(C)[nH]c(C(=O)OCC(=O)c2ccccc2)c1C	-99
O=C1CCCc2nc(N3CCN(C(=O)c4ccco4)CC3)ncc21	-93.0
CN(C)/N=C/c1ccc(N2CCOCC2)cc1	-96.4
SMILES	aSyn 5UTR act
CC(=O)Nc1nc(C)c(-c2nc3ccc([N+](=O)[O-])cc3[nH]2)s1	-81
CCN1CCN(c2nc(Nc3cccc(OC)c3)nc(N)c2[N+](=O)[O-])CC1	-86
O=c1c2[nH]c3ccccc3c2nc2n1CCCS2	-75
COc1ccc(-n2ncc3c(N4CCCCC4)ncnc32)cc1	0
CO/N=C/C(=N\Nc1ccc(OC)cc1)C(=O)c1ccc(OC)cc1	-71
Cc1cc(C2=NNC(=NCCc3ccccc3)SC2)c(C)n1CC1CCCO1 (stereo not drawn)	-147.4
CSc1ccccc1NC(=S)NCc1ccc(Cl)cc1	-110
COc1cc(C(=O)c2cocc2C(=O)c2ccc3c(c2)OCO3)cc(OC)c1OC	0
CCC(=O)c1ccc(N2CCN(C(=O)c3cccs3)CC2)c(F)c1	-103
CC(=O)c1cccc(N=Nc2c(C)[nH]c3ccccc23)c1	-150
Cc1ccc(Nc2nc3ccccc3s2)cc1	-171
O=C(Nc1nccs1)c1cc([N+](=O)[O-])ccc1Cl	-68
O=C(Nc1ccc(N2CCOCC2)cc1)c1cc2ccccc2o1	-110
[O-][n+]1onc2c1CCc1nnccc1-2	-86
O=C(OCc1ccc(C(=O)c2ccccc2)cc1)c1cccc(-c2nnc(-c3ccccc3)o2)c1	-79.8
CCCCC(=O)NC(c1ccc(N(C)C)cc1)c1ccc2cccnc2c1O (stereo not drawn)	0
CC(C)CN1C(=O)c2ccc(NC(=O)c3ccco3)cc2C1=O	-84
C/C(=N\NC(=O)COc1ccc(C(C)(C)C)cc1)c1cc2ccccc2o1	-109
COc1cccc(C(=O)NCCS(=O)(=O)NCCc2ccccc2)c1	-75
